Structures are written as SMILES.

What all share (details): concentration: 1 μM,replicates: in singlicate; n = 1
The subject of assay [1] is FYN.
Assay [2] has as its system GAK.
Assay [3] concerns T1, GCN2(Kin.Dom.2,S808G).
T1 construct: gene EIF2AK4

The subject of assay [4] is GRK1.
Assay [5] has as its system T2, GRK2.
T2 construct: gene ADRBK1

For assay [6], the system named is T3, GRK3.
T3 construct: gene ADRBK2

Assay [7] deals with GRK4.
The test system of assay [8] is GRK7.
The test system of assay [9] is GSK3A.
Assay [10] concerns GSK3B.
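Further: KINOMEscan kinase panel screen.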

`CN1CCN(CCCNc2nccc(-c3c(-c4ccc(F)cc4)nn4cc(C(N)=O)ccc34)n2)CC1` [GW622475]: the “%Inh” value in [1] is recorded as 9%; in assay [2] it was 87%; in [3] it was 5%; in assay [4] it was 0%; in assay [5], 0%; in [6] it was 0%. For the same molecule, the “%Inh” value in assay [7] was 9%; in [8] it was 0%; in assay [9] it was 33%; in [10], 33%.

As for `Cc1n[nH]c2cc(Nc3ccnc(Nc4cccc(CN5CCOCC5)c4)n3)ccc12` [GW682569], the “%Inh” value in [1] is reported as 75%; in assay [2] it was 74%; in assay [3], 39%; in assay [4], 5%; in [5], 31%; in [6], 24%. Further, the “%Inh” value in assay [7] is 64%; in assay [8] it was 0%; in assay [9], 0%; in assay [10], 15%.

In the case of `Cn1ccc2ncnc(Oc3ccc(NC(=O)Nc4ccnc(C(F)(F)F)c4)c(Cl)c3)c21`, the “%Inh” value in assay [1] is 0%; in assay [2], 0%; in assay [3] it was 10%; in assay [4], 0%; in assay [5], 0%; in assay [6], 29%. For the same molecule, the “%Inh” value in [7] was found to be 100%; in [8], 0%; in assay [9], 11%; in [10], 0%.

In the case of `CN(c1ccc2c(c1)nc(NCc1ccc(F)cc1)n2C)c1ccnc(Nc2ccc(CS(C)(=O)=O)cc2)n1.Cl` [GW813244], the “%Inh” value in assay [1] is reported as 74%; in [2] it was 15%; in assay [3], 68%; in assay [4] it was 27%; in assay [5] it was 0%; in assay [6], 0%. Further, the “%Inh” value in [7] is on record as 0%; in assay [8], 0%; in assay [9], 14%; in [10], 11%.

Regarding `Cc1ccc(C(=O)Nc2ccc(Oc3ccc4nc(NC(=O)C5CC5)cn4c3)c(F)c2)c(=O)n1-c1ccccc1`, the “%Inh” value in [1] came out at 31%; in assay [2], 0%; in [3] it was 72%; in assay [4], 0%; in assay [5] it was 0%; in assay [6], 0%. Besides, the “%Inh” value is recorded as 13% in assay [7], 0% in assay [8], 39% in [9] and 0% in [10].

Regarding `COc1cc2nccc(Nc3ccc(Oc4ccccc4)cc3)c2cc1OC.Cl` [GI261656], the “%Inh” value was 86% in assay [1]; 0% in [2]; 5% in assay [3]; 0% in assay [4]; 0% in assay [5]; 24% in assay [6]. The “%Inh” value in assay [7] turned out to be 0%; in assay [8], 0%; in [9] it was 6%; in assay [10], 13%.

Regarding `CSc1nccc(-c2c(-c3ccc(F)cc3)ncn2CCCN2CCOCC2)n1.Cl` [SB-217146], the “%Inh” value in assay [1] came to 0%; in assay [2], 6%; in assay [3], 0%; in assay [4] it was 45%; in assay [5] it was 0%; in assay [6], 11%. In addition, the “%Inh” value in [7] worked out at 10%; in [8], 0%; in assay [9], 0%; in assay [10] it was 18%.

Consider `CC(=O)Nc1ccc(-c2cc3ncnc(SCC(=O)O)c3s2)cc1`, for which the “%Inh” value came out at 0% in assay [1]; 59% in [2]; 0% in assay [3]; 0% in [4]; 11% in assay [5]; 19% in assay [6]. Further, the “%Inh” value in [7] was found to be 6%; in assay [8], 0%; in assay [9] it was 0%; in assay [10], 3%.

Take `NC(=O)Nc1sc(-c2ccc(F)cc2)cc1C(N)=O` [GW789449]: the “%Inh” value in [1] was found to be 20%; in assay [2], 37%; in assay [3] it was 34%; in assay [4] it was 12%; in assay [5], 0%; in [6] it was 0%. Besides, the “%Inh” value in [7] is 87%; in [8] it was 26%; in assay [9], 0%; in assay [10], 17%.

Regarding `C[C@@H]1CNc2c(sc3ccc4nc(-c5ccncc5)ccc4c23)C(=O)N1`, the “%Inh” value in assay [1] is recorded as 0%; in [2], 13%; in [3] it was 0%; in assay [4], 34%; in assay [5], 18%; in assay [6], 0%. In addition, the “%Inh” value in assay [7] came to 2%; in [8] it was 29%; in [9], 0%; in assay [10], 3%.

On to `CNC(=O)c1ccccc1Nc1nc(Nc2cccc(CS(C)(=O)=O)c2)ncc1C.O=CO` [GSK1520489], for which the “%Inh” value in assay [1] stood at 98.9%; in [2], 94.7%; in [3], 100%; in assay [4] it was 8%; in assay [5] it was 0%; in assay [6], 100%. For the same molecule, the “%Inh” value was determined as 85% in assay [7], 40% in assay [8], 25% in [9] and 34% in assay [10].

`C[C@@H]1CNc2c(sc3ccc4nc(-c5ccc(O)cc5)ccc4c23)C(=O)N1`: the “%Inh” value is reported as 4% in assay [1]; 0% in assay [2]; 12% in assay [3]; 41% in assay [4]; 0% in assay [5]; 0% in assay [6]. Besides, the “%Inh” value in [7] stood at 28%; in assay [8] it was 24%; in assay [9], 9%; in assay [10], 0%.

On to `COC(=O)Nc1nc2cc(Oc3ccc(NC(=O)Nc4cc(C(F)(F)F)ccc4Cl)cc3)ccc2[nH]1.Cl` [GW697465], for which the “%Inh” value in assay [1] was 9%; in assay [2] it was 0%; in [3] it was 8%; in [4] it was 0%; in assay [5], 0%; in assay [6] it was 65%. For the same molecule, the “%Inh” value in [7] is listed as 0%; in assay [8] it was 0%; in assay [9] it was 12%; in assay [10], 0%.

As to `Cn1ccc2ncnc(Oc3ccc(NC(=O)Nc4cccc(C(F)(F)F)c4)c(F)c3)c21`, the “%Inh” value in assay [1] was found to be 10%; in assay [2], 12%; in [3], 26%; in assay [4], 15%; in [5], 0%; in [6], 0%. For the same molecule, the “%Inh” value was determined as 24% in assay [7], 0% in assay [8], 2% in assay [9] and 7% in assay [10].

Regarding `NC(=O)c1ccc(-c2cc3ncnc(SCC(=O)O)c3s2)cc1`, the “%Inh” value was found to be 0% in assay [1]; 45% in assay [2]; 0% in assay [3]; 30% in [4]; 0% in assay [5]; 0% in assay [6]. Further, the “%Inh” value in assay [7] is listed as 0%; in assay [8], 0%; in [9], 14%; in assay [10] it was 0%.

On to `O=C(Nc1n[nH]c2cc(-c3ccco3)ccc12)C1CC1` [SB-737447], for which the “%Inh” value in assay [1] is 0%; in assay [2], 5%; in assay [3], 25%; in assay [4] it was 23%; in assay [5], 0%; in assay [6] it was 0%. For the same molecule, the “%Inh” value was 68% in [7], 3% in assay [8], 96.2% in assay [9] and 66% in assay [10].

Consider `Cl.c1ccc(Oc2ccc(Nc3ccnc4cc(-c5ccc(CN6CCNCC6)o5)ccc34)cc2)nc1` [GW567142], for which the “%Inh” value is listed as 82% in assay [1]; 68% in assay [2]; 0% in assay [3]; 0% in [4]; 10% in [5]; 0% in [6]. Also, the “%Inh” value in [7] worked out at 0%; in assay [8] it was 0%; in [9], 19%; in assay [10], 0%.

Values taken from article PMC5540273 (PLoS ONE, 2017).
